# Measured values from article PMC8384837, “Expanding the binding specificity for RNA recognition by a PUF domain”.
# Target: PUM1 PUF domain R3-EWG (Homo sapiens, UniProt Q14671 828-1176, C935E;R936W;Q939G)
# Assay: yeast three-hybrid, YBZ-1, SC-Leu-His + 0.5 mM 3-AT, 4 days
# Conditions: tags: N-Gal4 AD-HA kept; label: inside an RPR1-promoter hybrid RNA with tandem MS2 sites; ssRNA
# Method in brief: (§1)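 A centromeric plasmid in strain YBZ-1 co-expressed Pumilio-1 PUF domain libraries, randomized at the three base-contacting residues of each repeat, with matching RNA elements; the strain carries a LexA–MS2 coat fusion and a HIS3 reporter. After four days on SC-Leu (input) or SC-Leu-His + 0.5 mM 3-AT (selection), the repeat regions were PCR-amplified and Illumina-sequenced. The interaction score is the log change in variant frequency from input to selection, using log2 and a pseudocount of 1 where absent.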
# PUM1 PUF domain R3-EWG, sequence (Q14671 828-1176 C935E/R936W/Q939G): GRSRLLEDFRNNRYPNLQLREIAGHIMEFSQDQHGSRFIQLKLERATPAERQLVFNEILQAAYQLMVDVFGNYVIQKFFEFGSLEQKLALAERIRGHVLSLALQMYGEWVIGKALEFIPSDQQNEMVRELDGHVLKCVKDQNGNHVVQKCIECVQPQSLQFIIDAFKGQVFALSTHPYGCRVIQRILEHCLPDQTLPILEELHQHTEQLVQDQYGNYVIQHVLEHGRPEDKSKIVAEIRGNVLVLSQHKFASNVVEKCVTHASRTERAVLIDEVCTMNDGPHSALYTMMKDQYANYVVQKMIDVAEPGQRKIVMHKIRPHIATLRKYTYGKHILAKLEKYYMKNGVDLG
row,Sequence,binding signal
1,GGCUAGAACUAGUGGAUCCCCCGGCGCCCGGCGGCUCGAGCCCGGGUAAGUGUAAGUAGUCUGCAUGCCGCCGGGCGCCAUGCCUGCAGGUCGACUCUAGAAAACAUG,4.81 log2 enrichment (interaction score)
2,GGCUAGAACUAGUGGAUCCCCCGGCGCCCGGCGGCUCGAGCCCGGGUAAGUGUAAUUAGUCUGCAUGCCGCCGGGCGCCAUGCCUGCAGGUCGACUCUAGAAAACAUG,3.95 log2 enrichment (interaction score)
3,GGCUAGAACUAGUGGAUCCCCCGGCGCCCGGCGGCUCGAGCCCGGGUAAGUGUAAAUAGUCUGCAUGCCGCCGGGCGCCAUGCCUGCAGGUCGACUCUAGAAAACAUG,3.61 log2 enrichment (interaction score)

# Target: PUM1 PUF domain R4-SPS (Homo sapiens, UniProt Q14671 828-1176, N971S;H972P;Q975S)
# Sequence (Q14671 828-1176 N971S/H972P/Q975S): as the sequence (Q14671 828-1176 C935E/R936W/Q939G) above, with E108C, W109R, G112Q, N144S, H145P, Q148S counted along it
# Assay: as above
# Conditions: tags: N-Gal4 AD-HA kept; label: inside an RPR1-promoter hybrid RNA with tandem MS2 sites; ssRNA
# Method in brief: as §1
row,Sequence,binding signal
1,GGCUAGAACUAGUGGAUCCCCCGGCGCCCGGCGGCUCGAGCCCGGGUAAGUGUAAAUAGUCUGCAUGCCGCCGGGCGCCAUGCCUGCAGGUCGACUCUAGAAAACAUG,3.74 log2 enrichment (interaction score)
2,GGCUAGAACUAGUGGAUCCCCCGGCGCCCGGCGGCUCGAGCCCGGGUAAGUGUACAUAGUCUGCAUGCCGCCGGGCGCCAUGCCUGCAGGUCGACUCUAGAAAACAUG,1.66 log2 enrichment (interaction score)
3,GGCUAGAACUAGUGGAUCCCCCGGCGCCCGGCGGCUCGAGCCCGGGUAAGUGUAUAUAGUCUGCAUGCCGCCGGGCGCCAUGCCUGCAGGUCGACUCUAGAAAACAUG,2.82 log2 enrichment (interaction score)

# Target: PUM1 PUF domain R5-KYY (Homo sapiens, UniProt Q14671 828-1176, C1007K;R1008Y;Q1011Y)
# Sequence (Q14671 828-1176 C1007K/R1008Y/Q1011Y): as the sequence (Q14671 828-1176 C935E/R936W/Q939G) above, with E108C, W109R, G112Q, C180K, R181Y, Q184Y counted along it
# Assay: as above
# Conditions: tags: N-Gal4 AD-HA kept; label: inside an RPR1-promoter hybrid RNA with tandem MS2 sites; ssRNA
# Method in brief: as §1
row,Sequence,binding signal
1,GGCUAGAACUAGUGGAUCCCCCGGCGCCCGGCGGCUCGAGCCCGGGUAAGUGUCAAUAGUCUGCAUGCCGCCGGGCGCCAUGCCUGCAGGUCGACUCUAGAAAACAUG,3.07 log2 enrichment (interaction score)
2,GGCUAGAACUAGUGGAUCCCCCGGCGCCCGGCGGCUCGAGCCCGGGUAAGUGUAAAUAGUCUGCAUGCCGCCGGGCGCCAUGCCUGCAGGUCGACUCUAGAAAACAUG,1.63 log2 enrichment (interaction score)
3,GGCUAGAACUAGUGGAUCCCCCGGCGCCCGGCGGCUCGAGCCCGGGUAAGUGUUAAUAGUCUGCAUGCCGCCGGGCGCCAUGCCUGCAGGUCGACUCUAGAAAACAUG,2.56 log2 enrichment (interaction score)

# Target: PUM1 PUF domain R4-EYL (Homo sapiens, UniProt Q14671 828-1176, N971E;H972Y;Q975L)
# Sequence (Q14671 828-1176 N971E/H972Y/Q975L): as the sequence (Q14671 828-1176 C935E/R936W/Q939G) above, with E108C, W109R, G112Q, N144E, H145Y, Q148L counted along it
# Assay: as above
# Conditions: tags: N-Gal4 AD-HA kept; label: inside an RPR1-promoter hybrid RNA with tandem MS2 sites; ssRNA
# Method in brief: as §1
row,Sequence,binding signal
1,GGCUAGAACUAGUGGAUCCCCCGGCGCCCGGCGGCUCGAGCCCGGGUAAGUGUAAAUAGUCUGCAUGCCGCCGGGCGCCAUGCCUGCAGGUCGACUCUAGAAAACAUG,4.64 log2 enrichment (interaction score)
2,GGCUAGAACUAGUGGAUCCCCCGGCGCCCGGCGGCUCGAGCCCGGGUAAGUGUACAUAGUCUGCAUGCCGCCGGGCGCCAUGCCUGCAGGUCGACUCUAGAAAACAUG,1.81 log2 enrichment (interaction score)
3,GGCUAGAACUAGUGGAUCCCCCGGCGCCCGGCGGCUCGAGCCCGGGUAAGUGUAUAUAGUCUGCAUGCCGCCGGGCGCCAUGCCUGCAGGUCGACUCUAGAAAACAUG,3.34 log2 enrichment (interaction score)
